# Measurements taken from PubChem BioAssay (Tox21).
# “And” between values parts separate entries of the source, which are not always exact repeats. Equal values may be shown once. Results filed as inconclusive are left out. Values without a mark were called inactive. The source made the active and inactive calls. Calls come from the whole dose curve; as a rule, active = well fitted activation curve with a large enough effect in the repeat runs; inconclusive = weak or mixed curves, or effect the other way; inactive = no such curve, though single readings can be large or run the other way.
# Assay: qHTS assay to identify small molecule agonists of the retinoic acid receptor (RAR) signaling pathway (AID 1159553)
# Conditions: C3RL4 RARE luciferase reporter, agonist, 6 h; series mostly up to 73.3 µM; activation: at the top concentration
# Method in brief: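 6 hr compound exposure (DMSO vehicle) of overnight-plated C3RL4 RARE-luc cells at 37 C; luminescence quantified after 30 min RT with luciferase reagent.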
# % is set by controls: 0 for no effect and ±100 for the full control effect; potency is the fitted concentration of half-maximal effect.
Compound,activation,Potency
COC1CC(=C(c2cccs2)c2cccs2)C[N+](C)(C)C1 (stereo unspecified),1.95%,
O=S(=O)(Cl)Cl,-2.37%,
Cc1cnc(C2=NC(C)(C(C)C)C(=O)N2)c(C(=O)O)c1 (stereo unspecified),1.18%,
c1ccc2sc(SNC3CCCCC3)nc2c1,,30.3 µM (active) and 68.6 µM (active)
CN1CC[C@]23c4c5ccc(O)c4O[C@H]2[C@@H](O)C=C[C@H]3[C@H]1C5,-3.41%,
O=CC=O,1.18% [at 94.8 µM],
Nc1ccccc1C(=O)OCC(O)CO (stereo unspecified),0.749%,
C[C@]12CC[C@H]3[C@@H](CCC4=CC(=O)CC[C@@H]43)[C@@H]1CC[C@@H]2OC(=O)CCc1ccccc1,-8.44%,
CN1C(=O)CN=C(c2ccccc2)c2cc([N+](=O)[O-])ccc21,-1.54%,
CC(Oc1cc(Cl)c(Cl)cc1Cl)C(=O)O (stereo unspecified),-4.9%,
CCC(C)Cl (stereo unspecified),0.0869%,
CC(C)(C)c1ccc(CCOc2ncnc3ccccc23)cc1,-1.24%,
CC(C)(C)OOC(C)(C)CCC(C)(C)OOC(C)(C)C,-2.52%,
CC(C)c1ccc(OP(=O)(Oc2ccc(C(C)C)cc2)Oc2ccc(C(C)C)cc2)cc1,,inactive
C[C@H]1O[C@H](OC2[C@@H](O)[C@@H](O)C(O)[C@H](O)[C@H]2O)[C@@H](N)C[C@@H]1N=C(N)C(=O)O (stereo partly specified),1.22%,
C=CC(C)(CCC=C(C)C)OC(=O)c1ccccc1N (stereo unspecified),1.17% [at 94.8 µM],

Compound,activation,Potency
CC(C)(C)NCC(O)c1cc(Cl)c(N)c(C(F)(F)F)c1 (stereo unspecified),2.43%,
C=C(Cl)Cl,1.12% [at 94.8 µM],
O=C(O)C(F)(F)C(F)(F)C(F)(F)C(F)(F)C(F)(F)C(F)(F)C(F)(F)C(F)(F)F,-0.0371%,
CCCCCCCCCCCCCCCl,0.486% [at 94.8 µM],
Clc1ccc2ccccc2c1,-0.579% [at 94.8 µM],
CC[N+]1(C)CCCC(OC(=O)C(O)(c2ccccc2)c2ccccc2)C1 (stereo unspecified),2.47%,
C[N+]1(CCC(C(N)=O)(c2ccccc2)c2ccccc2)CCCCC1,1.24%,
CCC1CCC(=O)O1 (stereo unspecified),0.0548% [at 94.8 µM],
c1ccc2c(c1)-c1cccc3cccc-2c13,,inactive
C[N+](C)(C)CCOC(=O)C(O)(c1ccccc1)c1ccccc1,-4.45%,
CCCCCBr,-1.05% [at 94.8 µM],
Cc1nnc(-c2ccccc2)c(=O)n1N,5.63%,
FC(F)OC(F)(F)C(F)Cl (stereo unspecified),0.586%,
C#CC(O)(C=CCl)CC (stereo unspecified),-0.0022%,
O=C=NC1CCCCC1,,1.94 µM (active)
